Results as given in PubChem BioAssay AID743312 (Broad Institute, 2014).
Results with a measured potency or affinity are listed apart. The source made the active and inactive calls. How the calls were made is not given here.

Assay: toxicity to A549 lung cells – cell-based, plate reader, dry powder, set 6, cytotoxicity control, dose response (AID 743312)
Conditions: series mostly up to 26 µM

Row | SMILES | outcome
1 | OCc1nc2ccccc2n1CCOc1ccccc1 | inactive
2 | FC(F)(F)c1cccc(OCCn2cnc3ccccc32)c1 | inactive
3 | Clc1ccc(OCCn2cnc3ccccc32)c(Cl)c1 | inactive
4 | CSc1nc2ccccc2n1CCOc1ccc(C)cc1 | inactive
5 | CSc1nc2ccccc2n1CCOc1ccccc1 | inactive
6 | O=S(=O)(c1ccc(OCCn2cnc3ccccc32)cc1)N1CCOCC1 | inactive
7 | Cc1ccc(OCCn2cnc3ccccc32)c(C)c1 | inactive
8 | Cc1ccccc1OCCn1cnc2ccccc21 | inactive
9 | COCc1nc2ccccc2n1CCOc1ccc(C(C)(C)C)cc1 | inactive
10 | Clc1ccc(OCCn2cnc3ccccc32)cc1 | inactive
11 | CSc1nc2ccccc2n1CCOc1cc(C)ccc1C(C)C | inactive
12 | Fc1ccc(OCCn2c(=S)[nH]c3ccccc32)cc1 | inactive
13 | Cc1cccc(OCCn2c(=S)[nH]c3cc(F)ccc32)c1 | inactive
14 | COc1ccc(OCCn2cnc3ccccc32)cc1 | inactive
15 | CCCCc1nc2ccccc2n1CCOc1ccccc1 | inactive
16 | COc1ccccc1OCCn1c(=S)[nH]c2ccccc21 | inactive
17 | Cc1cccc(OCCn2cnc3ccccc32)c1 | inactive
18 | Cc1ccc(C(C)C)c(OCCn2c(N)nc3ccccc32)c1 | inactive
19 | S=c1[nH]c2cc(Cl)ccc2n1CCOc1ccccc1 | inactive
20 | Cc1ccc2c(c1)[nH]c(=S)n2CCOc1ccccc1 | inactive
21 | CC(C)Oc1ccc(OCCn2c(=S)[nH]c3ccccc32)cc1 | inactive
